Data as given in PubChem BioAssay (NCATS).
Records with an inconclusive call do not appear. Activity calls are given as the source filed them. Calls follow the shape of the dose curve; as a rule, active = well fitted inhibition curve with a large enough effect; inconclusive = small, poorly fitted or top-dose-only effect, or effect the other way; inactive = flat fitted curve, though single readings scatter.

Molecular target: ATP-dependent 6-phosphofructokinase (Trypanosoma brucei brucei) (UniProt O15648)
Assay: qHTS Validation Assay to Find Inhibitors of T. brucei phosphofructokinase (AID 485368)
Conditions: T. brucei PFK enzyme assay, qHTS 7-point titration; series mostly up to 57.5 µM
Description: NIH Molecular Libraries Probe Production Network [MLPCN]
NIH Chemical Genomics Center [NCGC]
PI Name: Malcolm Walkinshaw, University of Edinburgh
Various species of the protozoan family Trypanosomatidae are responsible for a range of serious human diseases in tropical and subtropical areas of the world. […] Many of the disorders caused by trypanosomatids are fatal if left untreated, but most currently used drugs are inefficient and toxic.
Oxidative metabolism involving the mitochondrial tricarboxylic acid cycle and oxidative phosphorylation are repressed in these parasites, and recent RNA interference (RNAi) experiments have shown that even partial depletion of certain individual glycolytic enzymes can lead to the death of cultured parasites. One such glycolytic enzyme, phosphofructokinase (PFK), catalyzes the formation of fructose-1,6-bisphosphate (F1,6BP) and ADP from fructose-6-phosphate (F6P) and ATP, and in many metabolic circumstances makes an important contribution to the control of flux through the glycolytic pathway. As a specific glycolytic target, PFK is particularly attractive as it catalyzes the first irreversible step in glycolysis, and structural and kinetic studies have shown very substantial and essential differences from corresponding host enzymes, allowing for the discovery of parasite-selective inhibitors.
The goal of this screen is to find small-molecule inhibitors of T. brucei PFK using a biochemical assay that measures PFK activity as a function of ADP production. A luminescence-based assay for T. brucei PFK activity has been developed which uses luciferase to detect production of ADP. Traditional luciferase-based nucleotide detection reagents rely on ATP production as a direct substrate for the luciferase reaction; however, PFK catalyzes the transfer of a phosphate from ATP to F6P, resulting in the net depletion of ATP. To directly measure the ADP product of the PFK reaction, we used the ADP-Glo detection kit (Promega), which utilizes two separate reactions to 1) deplete all remaining uncatalyzed ATP and 2) convert all remaining ADP to ATP, which is then detected through a traditional luciferase-coupled reaction. Compounds were screened as a concentration-titration series that ranged from 57 uM to 0.7 nM.
NCGC Assay Protocol Summary:
Substrate buffer was dispensed into white, solid 1536-well plates at 3uL/well in 0.1M triethanolamine (TEA) buffer, pH 8.0, containing final concentrations of 5 mM MgCl2, 0.01% Tween20, 0.5 mM fructose-6-phosphate (F6P) and 0.1mM ATP. Then, 23 nL of compounds or DMSO were delivered to each well using a pin tool. One uL T. brucei PFK (0.1M TEA, 0.01% Tween20, 0.1% bovine serum albumin (BSA) and 1.25nM PFK, final concentrations) was then dispensed, and plates were incubated at room temperature for 45 min. The luminescent detection reagent, ADP-Glo (Promega), was then added in two steps: the first reagent, ADP-Glo (which converts remaining uncatalyzed ATP), was added at 2.5uL/well and incubated for ten minutes at room temperature, and the second component, Kinase Detection reagent (which converts ADP to ATP as a substrate for luciferase-based luminescence), was added immediately after at 5uL/well, followed by one final ten minute room temperature incubation. The plates were measured on a ViewLux plate reader for luminescent signal using a clear filter with a one second exposure. The %Activity was determined from the corrected luminescence values. As no specific T. brucei PFK inhibitors have been identified in the literature, 1x (1.25nM) and 0x PFK enzyme controls (untreated) were included to normalize %Activity of identified inhibitors; 0x enzyme values corresponded to 100%Activity (full inhibition), while 1x PFK enzyme values were used to normalize 0%Activity (no inhibition).
Concentration-response curves were fitted to the signals arising from the resulting luminescence. […]

Sequence of ATP-dependent 6-phosphofructokinase (Trypanosoma brucei brucei) (O15648 whole entry, looked up): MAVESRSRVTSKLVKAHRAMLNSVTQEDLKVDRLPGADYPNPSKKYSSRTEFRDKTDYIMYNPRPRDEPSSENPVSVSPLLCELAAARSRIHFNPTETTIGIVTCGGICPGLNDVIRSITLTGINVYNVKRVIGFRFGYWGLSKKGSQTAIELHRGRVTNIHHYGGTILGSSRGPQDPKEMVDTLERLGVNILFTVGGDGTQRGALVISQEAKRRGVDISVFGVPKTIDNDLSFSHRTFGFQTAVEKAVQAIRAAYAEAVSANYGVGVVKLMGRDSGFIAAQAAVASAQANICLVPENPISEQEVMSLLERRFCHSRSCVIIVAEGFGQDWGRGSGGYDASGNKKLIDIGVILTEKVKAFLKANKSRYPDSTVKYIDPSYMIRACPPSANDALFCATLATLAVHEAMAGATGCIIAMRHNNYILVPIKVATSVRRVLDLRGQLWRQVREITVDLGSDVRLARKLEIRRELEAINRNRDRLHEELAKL

Structure (SMILES) | outcome
CCN(CC)CCOC(=O)c1ccc(N)cc1 | inactive
O=C1NC(=O)C(c2ccccc2)(c2ccccc2)N1 | inactive
CC(=O)CCCCn1c(=O)c2c(ncn2C)n(C)c1=O | inactive
O=C(O)CCc1nc(-c2ccccc2)c(-c2ccccc2)o1 | inactive
COC(=O)[C@@H]1[C@H]2C[C@H]3c4[nH]c5ccccc5c4CCN3C[C@@H]2CC[C@@H]1O | inactive
O=C(NCCN1CCOCC1)c1ccc(Cl)cc1 | inactive
COc1ccc(Cc2nccc3cc(OC)c(OC)cc23)cc1OC | inactive
CC/C(=C(\c1ccccc1)c1ccc(OCCN(C)C)cc1)c1ccccc1 | inactive
CC1=C(/C=C/C(C)=C/C=C/C(C)=C/C(=O)Nc2ccc(O)cc2)C(C)(C)CCC1 | inactive
NCCS | inactive
CC(=O)N[C@@H](CS)C(=O)O | inactive
CCN(CC)CCNC(=O)c1ccc(N)cc1 | inactive
CCN(CC)C(=O)c1ccc(O)c(OC)c1 | inactive
CC(=O)O[C@]1(C(C)=O)CC[C@H]2[C@@H]3C=C(Cl)C4=CC(=O)[C@@H]5C[C@@H]5[C@]4(C)[C@H]3CC[C@@]21C | inactive
CN(C)CCC(c1ccccc1)c1ccccn1 (stereo not given) | inactive
CC(C)(C)c1ccc(C(O)CCCN2CCC(C(O)(c3ccccc3)c3ccccc3)CC2)cc1 (stereo not given) | inactive
CC(=O)c1ccc(S(=O)(=O)NC(=O)NC2CCCCC2)cc1 | inactive
C[N+](C)(C)CCCCCC[N+](C)(C)C | inactive
CCn1cc(C(=O)O)c(=O)c2ccc(C)nc21 | inactive
CCCCCN(C)CCC(O)(P(=O)(O)O)P(=O)(O)O | inactive
